# From PubChem BioAssay (Tox21)
# “And” between values parts separate entries of the source, which are not always exact repeats. Identical values can stand only once. Results filed as inconclusive are left out. Some structures have more than one record in an assay (separate samples or runs), and their calls can disagree. A number with no mark means an inactive call. The source made the active and inactive calls. Calls come from the whole dose curve; as a rule, active = well fitted cell-killing curve with a large enough effect in the repeat runs; inconclusive = weak or mixed curves, or effect the other way; inactive = flat fitted curve, though single readings scatter. Starred links: 1 amine or outer side, 2 acyl side, 3 side chain; linkers in the order of their positions; H or OH if unused. Positions of bridges follow the written chain, without caps; N, C: chain ends. Non-standard residues stand in square brackets, D forms with d. Residues, ends and D or L forms follow the SMILES beside them. Chains are numbered I, II in the order given. Actinocin(9to1) = Cc1c2oc3c(C)ccc(C(=O)[*:1])c3nc-2c(C(=O)[*:2])c(N)c1=O; NMeV = CN[C@H](C(=O)O)C(C)C; Sar = CNCC(=O)O
# Assay: qHTS RealTime-Glo MT Cell Viability Assay in HEK293 cells - 40 hour (AID 1224874); note: nearly all actives have a fitted effect of over 50% in size
# Details: RealTime-Glo luminescence; max response: hits give low values
# From the text: U.S. Tox21 Program National Center for Advancing Translational Sciences [NCATS] NIH Chemical Genomics Center [NCGC] U.S. Environmental Protection Agency [EPA] National Institutes of Environmental Health Sciences [NIEHS] National Toxicology Program [NTP] U.S. Food and Drug Administration [FDA] Tox21 Assay Overview: Measure of cell viability is critical in the cell-base assay. Analysis of cell viability is necessary for the characterization of cell responses to cytotoxic drugs and environmental stress. A RealTime-Glo MT Cell Viability Assay to monitor cell viability in real time of continues cell culture during 40 hours of compound treatment was used to screen Tox21 10K library compounds in Hek293 cells. The RealTime-Glo MT Cell Viability Assay is a nonlytic, homogeneous, bioluminescent method to measure cell viability in real time using a simple, plate-based method. The assay involves adding NanoLuc luciferase and a cell-permeant prosubstrate to cells in culture. Viable cells reduce the proprietary prosubstrate to generate a substrate for NanoLuc luciferase. This substrate diffuses from cells into the surrounding culture medium, where it is rapidly used by the NanoLuc Enzyme to produce a luminescent signal. The signal correlates with the number of viable cells, making the assay well suited for cytotoxicity studies.
# Tox21 Assay Protocol Summary: The mixture of Hek293 cell suspension and reagents were dispensed at 600cells/6 ul/well in 1536-well tissue culture treated black solid bottom plates using a Multidrop dispenser. After the assay plates were incubated at a 37 C/5% CO2 incubator for 5 hours, 23 nL of compounds dissolved in DMSO, positive and negative controls was transferred to the assay plate by a pintool work station. The plates were incubated at 37 C for 40 hours. The luminescence intensity were measured at 0h, 8h, 16h, 24h, 32h and 40h time points using ViewLux plate reader during compound treatment.
# % is set by controls: 0 for no effect and ±100 for the full control effect; potency is the fitted concentration of half-maximal effect.
Structure (SMILES),Potency,max response
O=C(O[C@@H]1Cc2c(O)cc(O)cc2O[C@@H]1c1cc(O)c(O)c(O)c1)c1cc(O)c(O)c(O)c1,7.48 µM (active),
O=Nc1ccc(Nc2ccccc2)cc1,6.2 µM (active) and 7.76 µM (active),
O=C(O)c1cc(Cl)cc(Cl)c1,,8.11%
C#CC(C)(CC)OC(=O)c1ccccc1C(=O)O (stereo not given),,0.788%
CC(C)(C)c1ccc(O)c(C(C)(C)C)c1,38.7 µM (active),-25%
O=C(O)CP(=O)(O)O,,-6.08%
CC(N)=O,,14.5%
Nc1ccc2cc3ccccc3cc2c1,,-15.8% and 6.47%
Cc1occc(=O)c1OC(=O)C(C)C,,-0.202%
Oc1c(Cl)cc(Cl)c(Cl)c1Cc1c(O)c(Cl)cc(Cl)c1Cl,2.45 µM (active) and 3.89 µM (active),
Cc1cccc2n[nH]nc12,,-0.386%
C/C=C/c1ccc(OCC)c(O)c1,,-14.3% and 2.47%
O,,0.569% and 9.85%
OCCOCCN1CCN(C(c2ccccc2)c2ccc(Cl)cc2)CC1 (stereo not given),7.66 µM (active),-17.5%
CCOc1ccccc1C(N)=O,,-15.3% and 4.4%
CCC(C)(Oc1ccc(C2(c3ccc(OC(C)(CC)C(=O)O)cc3)CCCCC2)cc1)C(=O)O (stereo not given),,8.3%
CC(C)(C)c1cc(C(C)(C)C)c(O)c(C(C)(C)C)c1,,-7.81%
CCCCC/C=C/CC1CC(=O)OC1=O (stereo not given),,1.06%

Structure (SMILES),Potency,max response
O=C(O)c1cccc(C(=O)O)c1,,5.05% and -3.16%
C=C(C)C1CC=C(C)C(OC(C)=O)C1 (stereo not given),,-4.93% and 11%
Nc1nc2ccccc2[nH]1,,0.0562% and 7.05%
O=C1CC2(CCCC2)CC(=O)N1CCCCN1CCN(c2ncccn2)CC1,27.5 µM (active),
COC(=O)[C@H]1[C@H]2C[C@@H]3c4[nH]c5cc(OC)ccc5c4CCN3C[C@H]2C[C@@H](OC(=O)c2cc(OC)c(OC)c(OC)c2)[C@@H]1OC,4.36 µM (active) and 7.98 µM (active) and 8.49 µM (active),
CC(=O)N[C@@H](CS)C(=O)O,,3.06% and 6.4%
CC(=O)C1=C(C)[C@@H]2C[C@@]3(C1)[C@H](C)CC[C@H]3C2(C)C,,-1.5% and -2.44%
CC[C@@H](N)CO,,-8.2%
"Cc1c2oc3c(C)ccc(C(=O)N[C@@H]4C(=O)N[C@H](C(C)C)C(=O)N5CCC[C@H]5C(=O)N(C)CC(=O)N(C)[C@@H](C(C)C)C(=O)O[C@@H]4C)c3nc-2c(C(=O)N[C@@H]2C(=O)N[C@H](C(C)C)C(=O)N3CCC[C@H]3C(=O)N(C)CC(=O)N(C)[C@@H](C(C)C)C(=O)O[C@@H]2C)c(N)c1=O (I: T[dV]P[Sar][NMeV] / II: T[dV]P[Sar][NMeV]; ester I:1-I:C, II:1-II:C; linker I:N-II:N via Actinocin(9to1))",8.5 nM (active) and 16.9 nM (active),
CC(C)(C)c1ccccc1,,0.372%
CCC[C@H](N[C@@H](C)C(=O)N1[C@H](C(=O)O)C[C@@H]2CCCC[C@@H]21)C(=O)OCC,,4.1% and 12.6%
CCCCCCCCCCCCCCCCCl,,0.0293%
Nc1ccc(O)cc1,32.1 µM (active),18.9%
NCCO,,-3.29% and 1.65%
CCCCCCC(O)CCCCCCCCCCC(=O)O (stereo not given),,-19.9% and -13.9%
O=C1Nc2ccccc2C1(c1ccc(O)cc1)c1ccc(O)cc1,49 µM (active),-14.8%
CC(=O)CC(C)=O,,-5.33%
CCN(CC)C(=S)SSC(=S)N(CC)CC,174 nM (active) and 656 nM (active) and 13.4 µM (active),
